The full data set covers some 7,900 targets. This sample favours those with a hit. About 0.6% of all pairs of compound and target were hits.
Target: ZDHHC17 (UniProt Q8IUH5)
Test: log2 fold change, soluble protein after heating vs DMSO (PISA); higher = thermal stabilisation; K562 cells, 10 uM, 30 min; active = over 0.2 and 3.5 SD of the protein, either way, in both replicates (recomputed)
Procedure, shortened: (§1)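 Values are thermal stability changes relative to control samples and are taken from duplicates. They are stated as log2 fold changes. Before quantification by TMTpro 16plex LC-MS/MS with equalised channel sums, K562 cells at 2×10^6 cells/mL were treated with 10 μM compound for 30 min, heated in aliquots for 3 min across 48°C-58°C, pooled, extracted in PBS with 0.5% NP-40 at 4°C, and centrifuged at 21,000xg for 90 min to give the soluble supernatant.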

Chain of ZDHHC17 (Q8IUH5 whole entry, looked up): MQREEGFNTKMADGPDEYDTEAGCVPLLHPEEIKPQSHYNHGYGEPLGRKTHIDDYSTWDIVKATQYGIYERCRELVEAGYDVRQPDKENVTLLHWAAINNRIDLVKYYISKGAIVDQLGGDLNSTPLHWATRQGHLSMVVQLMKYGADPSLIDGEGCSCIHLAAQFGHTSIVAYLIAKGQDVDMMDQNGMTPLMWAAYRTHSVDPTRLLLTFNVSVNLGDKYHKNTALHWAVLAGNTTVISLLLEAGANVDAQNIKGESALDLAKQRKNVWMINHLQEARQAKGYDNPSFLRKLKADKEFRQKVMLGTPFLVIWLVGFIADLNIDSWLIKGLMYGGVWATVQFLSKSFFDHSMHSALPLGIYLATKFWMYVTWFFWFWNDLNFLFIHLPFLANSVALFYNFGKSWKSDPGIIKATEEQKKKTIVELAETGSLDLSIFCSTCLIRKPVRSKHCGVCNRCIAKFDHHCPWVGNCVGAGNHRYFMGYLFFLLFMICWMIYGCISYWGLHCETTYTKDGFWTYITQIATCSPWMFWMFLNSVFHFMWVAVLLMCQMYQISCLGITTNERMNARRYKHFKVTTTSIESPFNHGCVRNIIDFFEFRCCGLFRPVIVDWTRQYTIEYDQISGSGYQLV

log2 fold change, inactive:
CN1CCN(c2nc(C3=C(c4c[nH]c5ccccc45)C(=O)NC3=O)c3ccccc3n2)CC1 [sotrastaurin] 0.099
CCn1cc(-c2ccnc3[nH]c(-c4cccc(CN(C)C)c4)cc23)c(-c2ccc(NC(=O)N(C)C)cc2)n1 -0.018
COc1cccc2cc(-c3nc([C@H]4CC[C@H](C(=O)O)CC4)n4ncnc(N)c34)[nH]c12 0.003
CS(=O)(=O)c1ccc(-c2cnc(N)c(C(=O)Nc3ccccc3)n2)cc1 -0.005
O=C(CCCCCCNC(=O)c1cnc(N(c2ccccc2)c2ccccc2Cl)nc1)NO [citarinostat] -0.17
NC1(c2ccc(-c3nc4ccn5c(=O)[nH]nc5c4cc3-c3ccccc3)cc2)CCC1 -0.06
COC(=O)[C@H](CCSC)NC(=O)c1ccc(NC[C@@H](N)CS)cc1-c1ccccc1 0.01
CN(C)CC(=O)Nc1ccc2[nH]c(=O)c3ccccc3c2c1 -0.005
Cc1cccc(CC(=O)N2CCc3c2ccc(-c2cn(C)c4ncnc(N)c24)c3F)n1 -0.082

Target: ZDHHC20 (UniProt Q5W0Z9)
Sequence (Q5W0Z9 whole entry, looked up): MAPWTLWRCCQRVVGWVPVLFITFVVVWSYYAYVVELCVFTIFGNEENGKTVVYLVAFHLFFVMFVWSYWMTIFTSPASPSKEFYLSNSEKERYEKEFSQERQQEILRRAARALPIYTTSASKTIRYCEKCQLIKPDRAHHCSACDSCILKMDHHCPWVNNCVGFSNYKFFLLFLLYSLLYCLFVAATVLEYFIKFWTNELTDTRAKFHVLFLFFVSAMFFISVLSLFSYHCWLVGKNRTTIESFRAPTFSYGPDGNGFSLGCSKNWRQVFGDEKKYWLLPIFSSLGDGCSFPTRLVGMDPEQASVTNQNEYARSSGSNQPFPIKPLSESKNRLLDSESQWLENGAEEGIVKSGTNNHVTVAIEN
Test: as above
Procedure, shortened: as §1

log2 fold change, inactive:
CON(C)C(=O)N1N=C(c2cc(F)ccc2F)S[C@@]1(CCCN)c1ccccc1 [filanesib] 0.008
NC(=O)Nc1cc(-c2cccc(F)c2)sc1C(=O)N[C@H]1CCCNC1 -0.219
Cn1cncc1[C@@](N)(c1ccc(Cl)cc1)c1ccc2c(c1)c(-c1cccc(Cl)c1)cc(=O)n2C [tipifarnib] -0.014
CN1CCC(CNc2ccc3ncc(-c4cccc(OC(F)(F)F)c4)n3n2)CC1 0.035
Cc1cc(Nc2cc(CN3CCOCC3)c3nc(C)c(Cc4ccc(Cl)cc4F)n3n2)n[nH]1 [gandotinib] 0.018
CC[C@@H]1C(=O)N(C)c2cnc(Nc3ccc(C(=O)NC4CCN(C)CC4)cc3OC)nc2N1C1CCCC1 0.031
CCCS(=O)(=O)Nc1ccc(F)c(C(=O)c2c[nH]c3ncc(-c4ccc(Cl)cc4)cc23)c1F [vemurafenib] 0.049
CS(=O)(=O)CCNCc1ccc(-c2ccc3ncnc(Nc4ccc(OCc5cccc(F)c5)c(Cl)c4)c3c2)o1 [lapatinib] 0.063
CCCc1cc(C)[nH]c(=O)c1CNC(=O)c1cc(-c2ccnc(N3CCN(C)CC3)c2)cc2c1cnn2C(C)C -0.079
Cc1ccc(NC(=O)c2cccc(C(C)(C)C#N)c2)cc1Nc1ccc2ncn(C)c(=O)c2c1 -0.067
c1cc(OCCN2CCCCC2)cc(-c2n[nH]c3ccc(-c4nnc[nH]4)cc23)c1 0.053
COC(=O)N[C@@H](C)CNc1nccc(-c2cn(C(C)C)nc2-c2cc(Cl)cc(NS(C)(=O)=O)c2F)n1 [encorafenib] -0.058
O=C(O)c1ccc2c(c1)nc(Nc1cccc(Cl)c1)c1ccncc12 [silmitasertib] 0.08
FC(F)(F)c1ccc(/C=C/c2nc(COc3ccc(CCCCn4ccnn4)cc3)co2)cc1 [mubritinib] 0.03
CNCc1ccc(-c2[nH]c3cc(F)cc4c3c2CCNC4=O)cc1 [rucaparib] 0.115
COc1cc(Nc2ncc3c(n2)-c2ccc(Cl)cc2C(c2c(F)cccc2OC)=NC3)ccc1C(=O)O [alisertib] -0.052
CC[C@@H]1C(=O)N(C)c2cnc(Nc3ccc(C(=O)N[C@H]4CC[C@H](N5CCN(CC6CC6)CC5)CC4)cc3OC)nc2N1C(C)C [volasertib] 0.011
CNC(=O)c1ccc(Nc2ncc(C(F)(F)F)c(NCc3nccnc3N(C)S(C)(=O)=O)n2)cc1 [defactinib] -0.231
COc1cc2nc(-c3cc(F)ccc3O)nc(N[C@@H]3CNC[C@H]3C(C)(C)O)c2cc1OC -0.086
Nc1ccccc1NC(=O)c1ccc(CNC(=O)OCc2cccnc2)cc1 [entinostat] 0.045
NCC(=O)Nc1ccc(-n2nc(C(F)(F)F)cc2-c2ccc3c(ccc4ccccc43)c2)cc1 0.093
CN1CCN(c2nc(C3=C(c4c[nH]c5ccccc45)C(=O)NC3=O)c3ccccc3n2)CC1 [sotrastaurin] 0.015
CCn1cc(-c2ccnc3[nH]c(-c4cccc(CN(C)C)c4)cc23)c(-c2ccc(NC(=O)N(C)C)cc2)n1 -0.016
COc1cccc2cc(-c3nc([C@H]4CC[C@H](C(=O)O)CC4)n4ncnc(N)c34)[nH]c12 0.11
CS(=O)(=O)c1ccc(-c2cnc(N)c(C(=O)Nc3ccccc3)n2)cc1 0.067
O=C(CCCCCCNC(=O)c1cnc(N(c2ccccc2)c2ccccc2Cl)nc1)NO [citarinostat] -0.028
NC1(c2ccc(-c3nc4ccn5c(=O)[nH]nc5c4cc3-c3ccccc3)cc2)CCC1 -0.027
COC(=O)[C@H](CCSC)NC(=O)c1ccc(NC[C@@H](N)CS)cc1-c1ccccc1 0.028
CN(C)CC(=O)Nc1ccc2[nH]c(=O)c3ccccc3c2c1 -0.026
Cc1cccc(CC(=O)N2CCc3c2ccc(-c2cn(C)c4ncnc(N)c24)c3F)n1 0.021
